In PubChem BioAssay AID977606 (Broad Institute, 2014):
Screen size: about 1,500 compounds; about 430 (29%) were called active. Only a sample is shown. Entries with a potency or affinity are not part of this list. Unmarked numbers belong to inactive results. How the calls were made is not given here.

assay: insulin secretion activators without glucose, dose response, counter-screen for glucose-dependent insulin secretion activators, cell-based, INS-1E, Gaussia luciferase, luminescence, cherry-pick (AID 977606); conditions: INS-1E Gaussia luciferase insulin secretion, no glucose, 100% = twice neutral-control luminescence; series mostly up to 35 µM; activation: at the top concentration;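 further: 0% = median of neutral control wells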

| Structure (SMILES) | activation |
| --- | --- |
| COc1ccc(C(=O)C2CCCN(Cc3cccn3-c3nccs3)C2)cc1OC (stereo unspecified) | -11.6% |
| CN(C)C(=O)c1ccc(-c2ccc([C@@H]3[C@@H](CO)N4C(=O)CN(C(=O)C5CC5)C[C@@H]34)cc2)cc1 | -5.05% |
| Cc1c(O)cnc2nn(-c3ccccc3)c(=N)n12 | -0.377% |
| CCOC(=O)Cc1cc(=O)n2[nH]c(-c3ccc(C)cc3)cc2n1 | -0.415% |
| CN(C)c1ccc(/C=N/NC(=O)c2ccccc2Cl)cc1 | 4.15% |
| CC(C)Oc1ccc(Br)cc1C(=O)N/N=C/c1c[nH]c2ccccc12 | -22% |
| CCNc1nc(Oc2ccc(C#N)cc2)cc(C(F)(F)F)n1 | -1.93% |
| COc1ccc2oc(-c3ccncc3)cc(=O)c2c1 | -9.47% |
| O=C(Nc1ccc(NC(=O)c2cccs2)cc1)c1ccc2c(c1)OCO2 | -4.2% |
| O=C(Nc1ccc2oc(-c3cccnc3)nc2c1)c1ccc2c(c1)OCCO2 | -11.3% |
| CCNc1nc(NCC)nc(N(C#N)C(C)C)n1 | -5.43% |
| O=C(NC1CCCC1)c1ccc(Cl)c(S(=O)(=O)N2CCOCC2)c1 | 16.1% |
| COc1ccc(C(=O)N2CCc3cc(OC)c(OC)cc3C2c2ccc(OC)c(OC)c2)cc1OC (stereo unspecified) | -0.986% |
| O=C(NCc1cccnc1)c1cccc(S(=O)(=O)NCc2ccccc2)c1 | 9.69% |
| COc1ccc(C(=O)Nc2ccccc2C(=O)NCc2cccnc2)cc1OC | -17.2% |
| Clc1ccc(-c2cc(CN3CCOCC3)no2)cc1 | -2.2% |
| Cc1cc(C)n(CC(=O)n2c3ccccc3c3ccccc32)n1 | 30.6% |
| O=C(c1cccs1)N(Cc1ccc(Cl)cc1)C1CCS(=O)(=O)C1 (stereo unspecified) | 4.09% |
| COc1ccc(C(=O)OCC(=O)NC(=O)NC2CCCC2)cc1OC | 9.28% |

| Structure (SMILES) | activation |
| --- | --- |
| O=C(O)c1ccc(-n2nnnc2SCc2ccccc2F)cc1 | 10.5% |
| O=C(Nc1ccccc1)Nc1nnc(-c2cccs2)s1 | -7.75% |
| O=C(c1ccco1)N(Cc1ccc(Cl)cc1)C1CCS(=O)(=O)C1 (stereo unspecified) | -8.3% |
| O=C(COc1ccccc1Cl)NNC(=O)c1ccc2nc[nH]c2c1 | 116% |
| COc1ccccc1N(CC(=O)NCC1CCCO1)C(=O)CNS(=O)(=O)c1ccc(Cl)cc1 (stereo unspecified) | -9.55% |
| Cc1cc(C)cc(N(C(=O)C(F)(F)F)C(C(=O)NC2CCCCC2)c2cccs2)c1 (stereo unspecified) | -9.93% |
| O=C(NCc1ccccn1)c1ccccc1OCc1ccc(Cl)cc1Cl | -13.4% |
| COc1ccc2oc(=O)c(C(=O)NCc3ccccn3)cc2c1 | -6.38% |
| CC1CCC(NC(=O)C2COc3ccccc3O2)CC1 (stereo unspecified) | 10.4% |
| CCCCOC(=O)c1cc(-c2ccc(/C=N/n3cnnc3)o2)ccc1Cl | 9.96% |
| C=CCc1ccc(OCCOc2ccc(/C=N/n3cnnc3)cc2OCC)c(OC)c1 | 0.229% |
| N#Cc1c(-c2ccco2)cc(C2CC2)nc1N | -5.34% |
| COc1cc2c(cc1OC)C(Nc1ccccc1)=NC(C)(C)C2 | 4.87% |
| O=C(NCC1(O)CCCCC1)C1CCC(=O)N(Cc2ccccc2F)C1 (stereo unspecified) | -10.8% |
| NC1=NC(=O)C(Cc2ccc(F)cc2)S1 (stereo unspecified) | -5.09% |
| COc1cc(OC)c(OC)cc1/C=N/n1c(C)nc2ccccc2c1=O | 8.58% |
| O=C1Nc2cnc(Cl)nc2Nc2ccccc21 | 4.25% |
| COc1ccc(-c2cc(C(=O)N(C)Cc3ccc(OC)c(OC)c3OC)c3ccccc3n2)cc1OC | -7.27% |
| COc1ccc(CN(C)C(=O)c2cc(-c3ccc(OC)c(OC)c3)nc3ccccc23)c(OC)c1 | -22.4% |

| Structure (SMILES) | activation |
| --- | --- |
| COc1ccc(F)cc1C(=O)C1CCCN(C(=O)c2ccc(C(C)=O)s2)C1 (stereo unspecified) | -18.8% |
| Clc1ccc(OCCn2ccnc2)c(Cl)c1 | 4.01% |
| C=CCOc1cccc(C(=O)N2CCC(CCC(=O)NC3CC3)CC2)c1 | -12.5% |
| COc1ccc(CCNc2ccncn2)cc1OC | -4.77% |
| Cc1cc2cc(C#N)c(N3CCOCC3)nc2cc1Cl | -1.36% |
| CCN1CCN(CCCNC(=O)c2ccc3c(c2)N(Cc2ccccc2)CCS3)CC1 | 37.4% |
| Nc1[nH]c(C(=O)c2ccccc2)c(-c2c(F)cccc2F)c1C(=O)c1ccc(Cl)c(Cl)c1 | 58.5% |
| Cc1cn(CC(C)C)c(=O)n(-c2ccccc2)c1=O | -7.49% |
| COc1cc2c(cc1OC)CN(C(=O)Cc1ccccc1)CC2 | -4.85% |
| COc1ccc(CC(=O)OCC(=O)N2CCc3ccccc32)cc1OC | 3.22% |
| CC/C(O)=C1\C(=O)CC(C)(C)CC1=Nc1ccccc1C | -0.909% |
| CC(C)(C)c1ccc(C#C[C@@H]2C=C[C@H]3OC(=O)CC/C=C/CCC(=O)OC[C@H]3O2)cc1 | 14.5% |
| CC1CCc2nc(N)c(C#N)c(-c3ccncc3)c2C1 (stereo unspecified) | -10.7% |
| Cc1c(C=O)c2ccccn2c1C(=O)c1ccc(F)cc1 | 0.457% |
| COc1ccccc1Nc1c2c(nc3ccc(N)cc13)CCCC2 | 11.6% |
| CN(C)c1ccc(CC(=O)N2CCCCC2c2cc(C(=O)Nc3ccccc3Cl)no2)cc1 (stereo unspecified) | -26.1% |
| O=C(O)CNS(=O)(=O)c1ccc2c(c1)Cc1cc(S(=O)(=O)NCC(=O)O)ccc1-2 | -4% |
| CCc1cc2c(COC(=O)c3cccc(S(C)(=O)=O)c3)cc(=O)oc2cc1O | -16.9% |
